Screening results deposited in PubChem by several laboratories.
BCLXL inh – blocks human Bcl-xL binding to Bim BH3 peptide; Q07817; GST-Bcl-xL / FITC-Bim BH3 peptide fluorescence polarization; inhibition, % at 10.9 µM; hit rate 0.7% among 320,000; AID 2129;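 active = inhibition above the mean of all tested compounds plus 3 SD, cutoff set per campaign, cut at about 30% in these data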;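 note: 0% = DMSO wells and 100% = unlabeled Bim-BH3 peptide competitor; inhibitors lower millipolarization by displacing the labeled peptide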
Mcl1 Noxa PPI – Mcl-1/Noxa interaction inhibition; Q07820; TR-FRET Mcl-1/Noxa peptide binding, 2 h; inhibition, % at 21.7 µM; hit rate 1.5% among 220,000;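 active = compounds that cut the protein-peptide binding signal by more than 50% relative to plate controls in a single-dose test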;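 note: His-tagged Mcl-1 with rhodamine Noxa BH3 peptide and terbium anti-His antibody; 0% = Mcl-1 plus Noxa peptide wells and 100% = peptide-only wells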
MCL1-BIM inh – MCL1-BIM-BH3 interaction inhibition (human) | Q07820 | inhibition, % at 10.9 µM | GST-MCL1 / FITC-Bim-BH3 fluorescence polarization | hit rate 0.68% among 320,000;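 active = inhibition above the mean inhibition of all tested compounds plus 3 SD, set per campaign, cut at about 40% in these data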;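 note: 0% = DMSO wells and 100% = unlabeled Bim-BH3 peptide control; higher means more loss of mP so more displacement of Bim peptide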
Bim-Mcl-1 – inhibitors of Bim-Mcl-1 interaction, human; Q07820; Bead-based flow cytometry, Bim peptide-Mcl-1 binding; inhibition, % at 10 µM; hit rate 0.1% among 190,000; AID 1009; in the data active = inhibition above about 40%;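 note: 0% = no compound tracer wells and 100% = peptide blocker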
GLD-1 RNA inh – GLD-1-TGE RNA interaction inhibition (C. elegans). hit rate 0.44% among 320,000. inhibition, % at 5.96 µM. purified GLD-1 + fluorescein TGE RNA, fluorescence polarization. Q17339;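 active = percent inhibition above a per-plate cutoff, the plate mean of test compounds plus 3 SD, cut at about 30% in these data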;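 note: 0% = DMSO wells with GLD-1 and probe and 100% = wells lacking GLD-1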
Target sequence (Q17339 whole entry, looked up): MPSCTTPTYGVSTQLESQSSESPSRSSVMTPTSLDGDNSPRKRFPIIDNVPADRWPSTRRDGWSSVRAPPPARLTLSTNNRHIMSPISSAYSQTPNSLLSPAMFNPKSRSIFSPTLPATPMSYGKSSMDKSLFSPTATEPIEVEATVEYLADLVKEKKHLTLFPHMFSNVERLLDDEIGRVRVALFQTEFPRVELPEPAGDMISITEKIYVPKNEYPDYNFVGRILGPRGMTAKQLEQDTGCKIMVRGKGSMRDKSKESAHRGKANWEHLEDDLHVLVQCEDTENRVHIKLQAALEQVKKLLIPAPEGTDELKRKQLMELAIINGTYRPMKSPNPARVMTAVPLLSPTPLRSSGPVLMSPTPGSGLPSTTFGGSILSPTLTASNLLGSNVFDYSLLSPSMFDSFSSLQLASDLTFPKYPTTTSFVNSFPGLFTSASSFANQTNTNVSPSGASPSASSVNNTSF
Mcl1 Bid PPI – disrupts binding of human Mcl-1 to Bid peptide; TR-FRET Mcl-1/Bid-Dy647 peptide binding, 1536-well; inhibition, % at 21.7 µM; Q07820; hit rate 0.97% among 220,000;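 active = compounds that cut the binding signal by more than half at the single screening dose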;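 note: His-tagged Mcl-1 with europium anti-His antibody binding Bid BH3 peptide; 0% = Mcl-1 plus peptide wells and 100% = peptide-only wells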
Bcl-xL conf – counter-screen for MCL1 inhibitors: confirmation of human Bcl-xL inhibitors; shares compounds with MCL1-BIM inh; GST-Bcl-xL / FITC-Bim BH3 peptide FP binding; inhibition, % at 10.9 µM; hit rate 54% among 1,700; AID 2166;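 active = inhibition above a cutoff equal to the mean inhibition of all tested compounds plus 3 SD, cut at about 30% in these data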;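 note: 0% = DMSO wells and 100% = unlabeled Bim BH3 control peptide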
MCL1 inh confirm – confirmation of human MCL1 and BIM-BH3 interaction inhibitors. shares compounds with MCL1-BIM inh. GST-MCL1 / FITC-Bim-BH3 fluorescence polarization. inhibition, % at 10.9 µM. hit rate 61% among 1,700. AID 2168;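 active = inhibition above the average of all tested compounds plus 3 SD, cut at about 40% in these data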;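 note: 0% = DMSO wells and 100% = unlabeled Bim-BH3 control peptide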
GLD1 RNA confirm – GLD-1 TGE RNA interaction inhibition, confirmation; shares compounds with GLD-1 RNA inh; GLD-1/FL-TGE RNA fluorescence polarization, biochemical; inhibition, % at 5.96 µM; hit rate 10% among 550; AID 2459;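 active = average inhibition across triplicates above the hit cutoff set in the primary screen, cut at about 32% in these data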;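 note: 0% = GLD-1 with RNA probe and DMSO and 100% = wells lacking GLD-1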
* marks the source's active call; other numbers are inactive results; i = inactive; . = not tested or not shown; + = active, no number. Sampled rows, rich in hits. Any-hit rate of the full collection: about 2.3%.

SMILES | BCLXL inh | Mcl1 Noxa PPI | MCL1-BIM inh | Bim-Mcl-1 | GLD-1 RNA inh | Mcl1 Bid PPI | Bcl-xL conf | MCL1 inh confirm | others
Cc1ccc(S(=O)(=O)N(c2cc(Cl)c(O)c(Cl)c2)P(=O)(OC(C)C)OC(C)C)cc1 | 1 | 26 | 0 | 0 | 1 | -24 | . | .
CN(C)C(=O)Oc1ccc2c(=O)c(Oc3ccccc3Br)coc2c1 | -2 | . | 0 | . | 6 | . | . | .
CC(C)[C@@]1(NC(=O)[C@@H]2C=C3c4cccc5[nH]cc(c45)C[C@H]3N(C)C2)O[C@@]2(O)[C@@H]3CCCN3C(=O)[C@H](Cc3ccccc3)N2C1=O | . | 24 | . | 5 | . | -9 | . | .
O=C1NC(=O)N(c2ccccc2)C(=O)/C1=C/c1ccc(Sc2ccccc2)o1 | 8 | 29 | 15 | -2 | -6 | 29 | . | .
CN1C[C@H](CO)C=C2c3cccc4[nH]cc(c34)C[C@H]21 | 70* | 19 | 79* | 1 | 64* | -23 | 65* | 87* | GLD1 RNA confirm=17
CC1CC(OP(O)(=S)c2ccc(N(C)C)cc2NC(=O)c2cccs2)CC(C)(C)C1 (stereo unspecified) | 17 | 34 | 18 | -10 | -1 | -12 | . | .
Nc1cc2nc3ccccc3nc2cc1N | 96* | 51* | 140* | . | 36* | -55 | + | + | GLD1 RNA confirm=61*
O=C1NC(=O)N(Cc2ccc(F)cc2)C(=O)/C1=C\c1ccc([N+](=O)[O-])s1 | 22 | 93* | 40* | . | -8 | 31 | 17 | 44*
OC1/C(=C/c2ccc(Cl)cc2Cl)N2CCC1CC2 (stereo unspecified) | 1 | -8 | -3 | -3 | -6 | -30 | . | .
CCN1/C(=C\C=C\C2=[N+](CC)c3ccccc3C2(C)C)C(C)(C)c2ccccc21 | + | i | + | 0 | + | -9 | + | +
C=CCN1CC[C@]23c4c5ccc(O)c4O[C@H]2C(=O)CC[C@@]3(O)[C@H]1C5 | 5 | -1 | 5 | 0 | 3 | -13 | . | .
O=C(O)c1cccc2c1NC(C(=O)O)C1CC(Sc3ccccc3[N+](=O)[O-])C(Cl)C21 (stereo unspecified) | 62* | 94* | 100* | 0 | 14 | 1 | 50* | 106*
CC(=O)c1ccc2c(c1)C1C(Cl)C(Sc3ccccc3[N+](=O)[O-])CC1C(C(=O)O)N2 (stereo unspecified) | 28 | 110* | 64* | -14 | 8 | 42 | 19 | 38
O=C1NC(=O)N(c2ccc3c(c2)OCO3)C(=O)/C1=C\c1ccc(-c2ccccc2C(=O)O)o1 | -19 | 45 | -26 | . | -9 | -20 | . | .
O=c1[nH]c(=O)n(-c2ccccc2)c(O)c1N=Nc1ccc(Br)cc1 | 0 | 10 | -8 | -2 | 3 | -13 | . | .
COC(=O)[C@@]1(C#N)[C@@H]2C=CC(C(C)=O)=CN2[C@@H](C(N)=O)[C@@H]1c1ccc(F)cc1 | 72* | 5 | 81* | . | 44* | -36 | 149* | 189* | GLD1 RNA confirm=97*
O=C1NC(=S)NC(=O)C1=Cc1ccc2c(c1)CCN2CCCCl | 29 | 100* | 74* | . | 4 | 30 | -11 | -15
C[C@]12CCC3C(CCC4=C/C(=N/OCC(=O)NC(CCC(=O)O)C(=O)O)CC[C@@]43C)C1CCC2O (stereo partly specified) | 4 | . | 13 | . | 0 | . | . | .
C=CCN1CCc2cccc3c2[C@H]1Cc1ccc(O)c(O)c1-3 | 23 | . | 43* | . | 1 | . | 33* | 67*
COc1ccc(N2C(=O)NC(=O)/C(=C\c3ccc([N+](=O)[O-])s3)C2=O)cc1 | 21 | 51* | 41* | 1 | -4 | -15 | 44* | 55*
O=c1[nH]c(=S)[nH]c(O)c1/C=C1/C=c2ccccc2=N1 | 68* | . | 92* | . | -16 | . | 135* | 170*
